PubChem BioAssay AID1159580 (chemical genetic matrix, 2015)
In all, about 5,500 compounds went through this assay and about 2,000 (36%) were called active. Another 18% or so got no clear call; they are omitted. Cut-off read from the data, not from the text of the source: active = normalized growth mostly below about 0.91 (no sharp cut-off); inconclusive = no clear call, values can overlap the other calls; inactive = mostly above about 0.92. The list shows a part of the results.

Experiment: chemical genetic growth profiling, strain panel (AID 1159580);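 note: tested at 20 µM; growth read once vehicle control cultures reached saturation at 30 °C; 1 = growth at the plate median or of vehicle wells; lower values mean less growth of the strain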
Conditions: growth OD

Measured: normalized growth

C=CCC1(C(C)CCC)C(=O)N=C(S)NC1=O (configuration not stated)
inactive: S. cerevisiae deletion strains, locus YJR075W, strain HOC1, active compounds read low 1.04 | S. cerevisiae deletion strains, locus YKL009W, strain mrt4, active compounds read low 0.963 | S. cerevisiae deletion strains, locus YKL068W, active compounds read low 0.969 | S. cerevisiae deletion strains, locus YKL085W, strain MDH1 (second series), active compounds read low 0.983 | S. cerevisiae deletion strains, locus YKL085W, strain MDH1, active compounds read low 0.983 | S. cerevisiae deletion strains, locus YKL160W, strain elf1, active compounds read low 0.972 | S. cerevisiae deletion strains, locus YKL190W, strain CNB1, active compounds read low 0.992 | S. cerevisiae deletion strains, locus YKR001C, strain vps1, active compounds read low 0.993 | S. cerevisiae deletion strains, locus YKR026C, strain gcn3, active compounds read low 0.925 | S. cerevisiae deletion strains, locus YKR091W, strain srl3, active compounds read low 0.978 | S. cerevisiae deletion strains, locus YLL001W, strain dnm1, active compounds read low 0.942 | S. cerevisiae deletion strains, locus YLL026W, active compounds read low 0.994 | S. cerevisiae deletion strains, locus YLL041C, strain sdh2, active compounds read low 0.974 | S. cerevisiae deletion strains, locus YLR027C, strain aat2, active compounds read low 0.979 | S. cerevisiae deletion strains, locus YLR039C, strain RIC1, active compounds read low 0.891 | S. cerevisiae deletion strains, locus YLR058C, strain SHM2, active compounds read low 0.988 | S. cerevisiae deletion strains, locus YLR102C, strain apc9, active compounds read low 0.966 | S. cerevisiae deletion strains, locus YLR113W, strain HOG1, active compounds read low 0.977 | S. cerevisiae deletion strains, locus YLR221C, strain rsa3, active compounds read low 1 | S. cerevisiae deletion strains, locus YLR258W, strain gsy2, active compounds read low 0.967 | S. cerevisiae deletion strains, locus YLR262C, strain YPT6 (second series), active compounds read low 0.905 | S. cerevisiae deletion strains, locus YLR262C, strain YPT6, active compounds read low 0.853 | S. cerevisiae deletion strains, locus YLR268W, strain sec22, active compounds read low 0.992 | S. cerevisiae deletion strains, locus YLR320W, strain mms22, active compounds read low 1.01 | S. cerevisiae deletion strains, locus YLR330W, strain CHS5, active compounds read low 0.979 | S. cerevisiae deletion strains, locus YLR342W, strain FKS1 (second series), active compounds read low 0.916 | S. cerevisiae deletion strains, locus YLR342W, strain FKS1, active compounds read low 0.978 | S. cerevisiae deletion strains, locus YLR357W, strain rsc2, active compounds read low 0.978 | S. cerevisiae deletion strains, locus YLR370C, strain arc18, active compounds read low 0.99 | S. cerevisiae deletion strains, locus YLR371W, strain rom2, active compounds read low 0.957 | S. cerevisiae deletion strains, locus YLR384C, strain iki3, active compounds read low 0.944 | S. cerevisiae deletion strains, locus YLR418C, strain cdc73, active compounds read low 1.04 | S. cerevisiae deletion strains, locus YML016C, strain PPZ1, active compounds read low 0.994 | S. cerevisiae deletion strains, locus YML032C, strain rad52, active compounds read low 0.957 | S. cerevisiae deletion strains, locus YML120C, strain ndi1, active compounds read low 0.988 | S. cerevisiae deletion strains, locus YML124C, strain tub3, active compounds read low 0.981 | S. cerevisiae deletion strains, locus YMR058W, strain fet3, active compounds read low 0.977 | S. cerevisiae deletion strains, locus YMR078C, strain ctf18, active compounds read low 0.972 | S. cerevisiae deletion strains, locus YMR125W, strain sto1, active compounds read low 0.923 | S. cerevisiae deletion strains, locus YMR129W, active compounds read low 0.978 | S. cerevisiae deletion strains, locus YMR205C, strain PFK2, active compounds read low 0.965 | S. cerevisiae deletion strains, locus YMR223W, strain ubp8, active compounds read low 0.979 | S. cerevisiae deletion strains, locus YMR231W, strain pep5, active compounds read low 0.963 | S. cerevisiae deletion strains, locus YMR263W, strain SAP30, active compounds read low 1.01 | S. cerevisiae deletion strains, locus YMR307W, strain GAS1, active compounds read low 1.02 | S. cerevisiae deletion strains, locus YNL067W, strain RPL9B, active compounds read low 1.02 | S. cerevisiae deletion strains, locus YNL071W, strain lat1, active compounds read low 1 | S. cerevisiae deletion strains, locus YNL128W, strain TEP1, active compounds read low 1.01 | S. cerevisiae deletion strains, locus YNL153C, strain GIM3, active compounds read low 1.03 | S. cerevisiae deletion strains, locus YNL183C, strain NPR1, active compounds read low 0.929 | S. cerevisiae deletion strains, locus YNL209W, strain ssb2, active compounds read low 0.976 | S. cerevisiae deletion strains, locus YNL233W, strain BNI4, active compounds read low 1.03 | S. cerevisiae deletion strains, locus YNL248C, strain rpa49, active compounds read low 0.914 | S. cerevisiae deletion strains, locus YNL250W, strain rad50, active compounds read low 0.963 | S. cerevisiae deletion strains, locus YNL271C, strain bni1, active compounds read low 0.98 | S. cerevisiae deletion strains, locus YNL298W, strain CLA4, active compounds read low 0.978 | S. cerevisiae deletion strains, locus YNL307C, strain MCK1, active compounds read low 0.961 | S. cerevisiae deletion strains, locus YNL322C, strain KRE1 (second series), active compounds read low 0.969 | S. cerevisiae deletion strains, locus YNL322C, strain KRE1, active compounds read low 0.989 | S. cerevisiae deletion strains, locus YNR049C, strain mso1, active compounds read low 0.97 | S. cerevisiae deletion strains, locus YNR052C, strain pop2, active compounds read low 0.995 | S. cerevisiae deletion strains, locus YOL006C, strain TOP1, active compounds read low 1.06 | S. cerevisiae deletion strains, locus YOL012C, strain htz1 1.08 | S. cerevisiae deletion strains, locus YOL147C, strain pex11, active compounds read low 0.99 | S. cerevisiae deletion strains, locus YOR001W, strain rrp6, active compounds read low 0.952 | S. cerevisiae deletion strains, locus YOR061W, strain CKA2, active compounds read low 0.99 | S. cerevisiae deletion strains, locus YOR069W, strain VPS5, active compounds read low 0.974 | S. cerevisiae deletion strains, locus YOR070C, strain gyp1, active compounds read low 0.991 | S. cerevisiae deletion strains, locus YOR080W, strain dia2, active compounds read low 0.959 | S. cerevisiae deletion strains, locus YOR083W, strain WHI5, active compounds read low 0.976 | S. cerevisiae deletion strains, locus YOR106W, strain vam3, active compounds read low 0.941 | S. cerevisiae deletion strains, locus YOR136W, strain idh2, active compounds read low 0.993 | S. cerevisiae deletion strains, locus YOR144C, strain elg1, active compounds read low 0.991 | S. cerevisiae deletion strains, locus YOR184W, strain ser1, active compounds read low 0.949 | S. cerevisiae deletion strains, locus YOR231W, strain MKK1, active compounds read low 0.984 | S. cerevisiae deletion strains, locus YOR265W, strain rbl2, active compounds read low 0.976 | S. cerevisiae deletion strains, locus YOR270C, strain vph1, active compounds read low 0.912 | S. cerevisiae deletion strains, locus YOR290C, strain snf2, active compounds read low 0.996 | S. cerevisiae deletion strains, locus YOR316C, strain cot1, active compounds read low 0.981 | S. cerevisiae deletion strains, locus YPL051W, strain arl3, active compounds read low 0.979 | S. cerevisiae deletion strains, locus YPL055C, strain LGE1, active compounds read low 1.02 | S. cerevisiae deletion strains, locus YPL078C, strain atp4, active compounds read low 0.937 | S. cerevisiae deletion strains, locus YPL106C, strain sse1, active compounds read low 0.988 | S. cerevisiae deletion strains, locus YPL240C, strain hsp82, active compounds read low 0.97 | S. cerevisiae deletion strains, locus YPL241C, strain CIN2, active compounds read low 0.99 | S. cerevisiae deletion strains, locus YPL256C, strain CLN2, active compounds read low 0.996 | S. cerevisiae deletion strains, locus YPR119W, strain clb2, active compounds read low 0.99 | S. cerevisiae deletion strains, locus YPR141C, strain kar3, active compounds read low 0.977 | S. cerevisiae deletion strains, locus YPR163C, strain tif3, active compounds read low 0.985 | S. cerevisiae deletion strains, locus YPR167C, strain met16, active compounds read low 0.981 | S. cerevisiae deletion strains, strain wtn01, active compounds read low 0.98 | S. cerevisiae strains, strain wild type, active compounds read low 0.986
